# Out of some 3,200 compounds screened, about 75 (2%) showed an effect of 50% or more. Only a selection was taken, and strong results are over-represented in it overall.
# System: T1, S. aureus MSSA476
# T1 construct: MSSA476
# Parameters: species or system S. aureus MSSA476 (TSB) or V. cholerae SAD30 (LB); 384-well bacterial growth screen at 25 uM, OD600 relative to DMSO control
# Conditions: 25 µM; inhibitor
row,SMILES,% of control remaining
1,"N#Cc1ccc(NC(=O)CCl)cc1Cl [4-N03, 2-chloro-N-(3-chloro-4-cyanophenyl)acetamide]",74.7022%
2,"CCn1c(-c2ccccc2)c(C(=O)CCl)c2ccccc21 [10-E12, 2-chloro-1-(1-ethyl-2-phenyl-1H-indol-3-yl)ethan-1-one]",-0.3125%
3,"C=CC(=O)Nc1ccc(C(=O)N2CCC3(CC2)OCCCO3)cc1 [2-D16, N-(4-{1,5-dioxa-9-azaspiro[5.5]undecane-9-carbonyl}phenyl)prop-2-enamide]",123.586%
4,"CC(Cl)C(=O)c1ccc(Cl)cc1 (stereo not shown) [10-O04, 2-chloro-1-(4-chlorophenyl)propan-1-one]",129.063%

# — paper PMC11995724, “Antibiotic target discovery by integrated phenotypic and activity-based profiling of electrophilic fragments” (Cell chemical biology, 2025)
